Laboratory results: PubChem BioAssay (NCI)
Compounds without any hit were thinned out: in the full panel of roughly 83,000, 20% have a hit.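 Interpretation: 100, growth as untreated; towards 0, rising growth inhibition; 0, no net growth; 0 to -100, cell death. Compounds scoring below 10 were considered active.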 A number with no mark means an inactive call. Activity calls are given as the source filed them.

How the values were obtained:
Experiment in all cases: NCI-60 one-dose screen, 48 h (100 = growth as untreated, 0 = no growth, -100 = all killed)
Settings in all cases: 10 µM unless noted
NCI-H23 lung = system: NCI-H23 lung
NCI-H226 lung = system: NCI-H226 lung
NCI-H322M lung = system: NCI-H322M lung
HOP-62 NSCLC = system: HOP-62 NSCLC
NCI-H460 lung = system: NCI-H460 lung
HOP-92 NSCLC = system: HOP-92 NSCLC
NCI-H522 lung = system: NCI-H522 lung
A549/ATCC NSCLC = system: A549/ATCC NSCLC
786-0 renal = system: 786-0 renal
COLO 205 colon = system: COLO 205 colon
DU-145 prostate = system: DU-145 prostate
K-562 leukemia = system: K-562 leukemia
MALME-3M melanoma = system: MALME-3M melanoma
MDA-MB-231 breast = system: MDA-MB-231 breast
RXF 393 renal = system: RXF 393 renal
SF-268 CNS = system: SF-268 CNS
SF-295 CNS = system: SF-295 CNS
SF-539 CNS = system: SF-539 CNS
UACC-257 melanoma = system: UACC-257 melanoma
M14 melanoma = system: M14 melanoma

Row | Structure (SMILES) | growth (NCI-H23 lung) | growth (NCI-H226 lung) [%] | growth (NCI-H322M lung) | growth (HOP-62 NSCLC) [%] | growth (NCI-H460 lung) | growth (HOP-92 NSCLC) | growth (NCI-H522 lung) | growth (A549/ATCC NSCLC) [%] | growth (786-0 renal) [%] | growth (COLO 205 colon) | growth (DU-145 prostate) [%] | growth (K-562 leukemia) | growth (MALME-3M melanoma) | growth (MDA-MB-231 breast) | growth (RXF 393 renal) | growth (SF-268 CNS) | growth (SF-295 CNS) | growth (SF-539 CNS) | growth (UACC-257 melanoma) | growth (M14 melanoma)
1 | O=CCCCOCc1ccccc1 | 96.4% | 96.5 | 110% | 93.2 | 107% | 90.6% | 88.5% | 95.3 | 98.4 | 109% | 102 | 104% | 95.8% | 101% | 113% | 103% | 95.1% | 101% | 103% | 96.4%
2 | COC(=O)c1nc(-c2ccccc2)oc1S(=O)(=O)N1CCCC(C)C1 (stereo not given) | 87.8% | 90.6 | 90.2% | 107 | 102% | 72.7% | 28.6% | 96.8 | 59.1 | 67.7% | 91.3 | 17.7% | 78.2% | 76.8% | 78.8% | 85.8% | 108% | 85% | 82.3% | 39.3%
3 | COCCn1cc(-c2csc(-c3c[nH]c4ccc(F)cc34)n2)c2cccnc21 | 34.8% | 57.5 | 63.2% | 44 | 15.1% | 38% | -11.7% (active) | 22.1 | 40.4 | 11.5% | 64.6 | 8.38% (active) | 45% | 27.5% | 65% | 46.5% | 16.1% | 46.8% | 36.5% | 13.2%
4 | Nc1nc(C(=O)N/N=C/c2ccc(F)cc2)nn1-c1ccc(S(N)(=O)=O)cc1 | 101% | 99 | 91.1% | 98.8 | 106% | 98.9% | 88.8% | 95 | 97.2 | 112% | 104 | 103% | 89.2% | 96.4% | 95.5% | 95.7% | 102% | 98.9% | 103% | 99.5%
5 | COc1ccc(C(=O)/C=C/c2ccccc2)cc1S(N)(=O)=O | 79.6% | 82.5 | 71.4% | 86.9 | 53.6% | 95.7% | 76% | 65.7 | 64.6 | 98.2% | 41.7 | 7.9% (active) | 93.6% | 71.5% | 80.6% | 63.3% | 91.1% | 60.2% | 90.9% | 82.8%
6 | O=S(=O)(NCCNc1nccc(-c2c(-c3ccc(F)c(O)c3)nc3sccn23)n1)c1ccc(Cl)cc1 | 42.1% | 24.2 | 55.8% | 60.2 | 27% | 45% | 22.2% | 25.7 | 38.3 | 17.6% | 44 | 15.7% | 20.6% | 50.1% | 25% | 32.3% | 29.5% | 43% | 32.9% | 27.5%
7 | CC[C@H](Nc1nc(N)nc(C)c1C#N)c1nc2cccc(CN(C)c3ncc(C(=O)NO)cn3)c2c(=O)n1-c1ccccc1 | 11.6% | 24.3 | 5.95% (active) | 11.4 | 10.8% | -28.3% (active) | -45.2% (active) | 27.4 | 11.9 | -55.8% (active) | 18.5 | 8.69% (active) | 8.44% (active) | -12.6% (active) | -61% (active) | 12.1% | -8.31% (active) | 8.35% (active) | -20.8% (active) | 9.1% (active)
8 | O=C1C(Cl)=C(Nc2ccccc2)C(=O)c2ccccc21 | -34.3% (active) | 95.5 | 92.5% | 101 | 81.1% | -94.4% (active) | -86.2% (active) | 90.8 | 31.9 | 14% | 87.3 | -14.8% (active) | -79.5% (active) | -67.5% (active) | -89.3% (active) | -45.7% (active) | 90% | 44.9% | -79% (active) | -69.4% (active)
9 | Nc1cccc(-c2ccc(COc3ccc(CC4SC(=O)NC4=O)cc3)cc2)c1 (stereo not given) | 70.5% | 94.1 | 89.6% | 48.4 | 43.8% | 42.3% | 29.7% | 44.8 | 77.9 | 101% | 83.2 | 21.6% | 42.5% | 73.4% | 77.7% | 70.6% | 63.8% | 64.3% | 71% | 36.5%
10 | O=C(/C=C/c1ccco1)Nc1ncc(Cc2cc(Cl)ccc2Cl)s1 | 33.4% | 39.4 | 43.7% | 17.8 | 3.88% (active) | 72.4% | -4.32% (active) | 19.8 | 31.4 | -14.2% (active) | 13.9 | 7.9% (active) | 49% | 47.4% | -2.79% (active) | 44% | 9.56% (active) | -18.8% (active) | 38.8% | 6.81% (active)
11 | COc1ccc(CNc2ccc3nc(NC(=O)CN4CCCCCC4)sc3c2)cc1 | 71.1% | 80 | 106% | 113 | 94.9% | 77.6% | 70.3% | 80.5 | 104 | 82.4% | 99.2 | 44.6% | 96.3% | 77.7% | 97% | 108% | 83.8% | 102% | 86% | 85.9%
12 | CN(C)CCC(=O)C1CC1 | 97% | 102 | 98.4% | 91.2 | 103% | 101% | 97.1% | 103 | 99.4 | 112% | 111 | 102% | 102% | 103% | 104% | 102% | 116% | 107% | 91.7% | 104%
13 | COc1ccc(N/N=C/c2cn(-c3ccc(C(=O)O)cc3)nc2-c2cc3ccccc3oc2=O)cc1 | 86.7% | 75.3 | 85.2% | 84 | 47.4% | 86.6% | 52.3% | 57.1 | 59 | 84.3% | 84.2 | 11.3% | 109% | 77.9% | 111% | 68.5% | 22.5% | 50% | 88.9% | 42.3%
